From PubChem BioAssay (NCI)
About 83,000 compounds went through this panel and 20% of them were active in at least one assay; those are over-represented in the sample as a whole.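 The endpoint reported here, percent growth, reads 100 for growth as untreated, 0 for no net growth and -100 for all cells dead.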 Values without a mark were called inactive. Active and inactive are the calls of the source. The calls were made as follows: active = growth percent below 10; inactive = the rest.

What was measured:
Experiment in all cases: NCI-60 one-dose screen, 48 h (100 = growth as untreated, 0 = no growth, -100 = all killed)
Conditions in all cases: 10 µM unless noted
SK-MEL-2 melanoma = tested on: SK-MEL-2 melanoma
EKVX NSCLC = tested on: EKVX NSCLC
SN12C renal = tested on: SN12C renal
UO-31 renal = tested on: UO-31 renal
TK-10 renal = tested on: TK-10 renal
ACHN renal = tested on: ACHN renal
CAKI-1 renal = tested on: CAKI-1 renal
A498 renal = tested on: A498 renal
CCRF-CEM leukemia = tested on: CCRF-CEM leukemia

Row | Structure (SMILES) | growth (SK-MEL-2 melanoma) | growth (EKVX NSCLC) [%] | growth (SN12C renal) | growth (UO-31 renal) | growth (TK-10 renal) | growth (ACHN renal) | growth (CAKI-1 renal) | growth (A498 renal) | growth (CCRF-CEM leukemia)
1 | c1c[nH]c(CNC2CCCCC2)c1 | 115% | 108 | 107% | 89.8% | 120% | 98.1% | 96.1% | 91.3% | 
2 | Cc1ccc(C(=O)CSc2nc(-c3ccc(Br)cc3)c(C#N)c(=O)[nH]2)cc1 | 106% | 106 | 99.5% | 88.5% | 103% | 110% | 87.2% | 65.1% | 105%
3 | CCN1CCN(c2cc(C)nc(NCc3cc(Nc4ccnc5cc(Cl)ccc45)ccc3F)n2)CC1 | 104% | 59.6 | 64.3% | 69.1% | 99.8% | 34.9% | 87.8% | 36.2% | 
4 | CCCCCS(=O)(=O)Nc1ccc(C(=O)O)cc1 | 93% | 100 | 101% | 97.9% | 92.1% | 104% | 102% | 104% | 
5 | CCN1C(=O)N(CC)C2Nn3c(s/c(=C\c4ccc(Cl)cc4Cl)c3=O)=NC21 (stereo not drawn) | 71.2% | 68.8 | 43.3% | 53.5% | 15.8% | 37.6% | 36.9% | 21.4% | 41.7%
6 | Cc1cc(NCc2cc(Nc3ccnc4cc(Cl)ccc34)ccc2F)nc(N2CCCC2)n1 | 93.5% | 17.3 | 35.8% | -50.9% (active) | -35.8% (active) | -69.2% (active) | 71.5% | 59.2% | -22.5% (active)
7 | O=C(Nc1cccc(Cl)c1)c1cc(N=Nc2ccc([N+](=O)[O-])cc2Cl)ccc1O | -26.6% (active) | 70.2 | 82.1% | 38.7% | 136% | 82.4% | 100% | 69.5% | 21.3%
8 | CCCCn1c(=O)c2c(nc3n2CCCN3CCc2ccc(OCC(=O)NCCN(CC)CC)cc2)n(CCCC)c1=O | 73.8% | 70.5 | 64.6% | 43.2% | 71.7% | 78.3% | 77.6% | 1.86% (active) | 24.6%
9 | COC1=CC(=O)C[C@@H](C)[C@]12Oc1c(Cl)c(OC)cc(OC)c1C2=O | 82.7% | 106 | 96.5% | 82.7% | 96.3% | 99.9% | 82.1% | 114% | 93.9%
10 | CC(=O)n1c(-c2ccc(Cl)cc2)nc2c(c1=O)C(c1ccc(Cl)cc1)c1sc3c(Cl)cccc3c1O2 (stereo not drawn) | 7.32% (active) | 32.9 | -0.0627% (active) | 15.6% | -7.43% (active) | 23.4% | 7.82% (active) | 3.79% (active) | -4.47% (active)
11 | CC(C)(C)n1cc(-c2ccnc(NCCCNS(=O)(=O)c3ccccc3)c2)c(-c2ccccc2)n1 | 98.7% | 70.7 | 78.2% | 59% | 94.1% | 97.2% | 80.9% | 39.7% | 42.6%
12 | CC(C)(C)C(CCc1ccc(Cl)cc1)N1CCN(C2CCCCC2)CC1 (stereo not drawn) | 72.9% | 70.1 | 45.7% | 32.6% | 96.2% | 51.3% | 35.8% | 78% | 25.9%
13 | Cc1cc(C)c(-c2c(C)cc(C)cc2CBr)c(CBr)c1 | 94.5% | 102 | 80.3% | 75.9% | 103% | 75% | 87.6% | 73.1% | 42%
14 | CCCCOc1nc2ccccc2cc1C1CNC(=O)c2ccccc2N1 (stereo not drawn) | 15.7% | 33 | 44.1% | 41.3% | 34.3% | 46.7% | 42.6% | -11.2% (active) | 12.6%
15 | COc1cccc(-c2nn(-c3ccccc3)cc2-c2ccnc(NCCCNC(=O)c3ccc(F)cc3)c2)c1 | 51.6% | 44.5 | 62.6% | 40.5% | 57.8% | 71% | 52.4% | 31% | 38.6%
16 | S=C(Cc1ccc2c(c1)CCCC2)N1CCOCC1 | 87.1% | 97.5 | 101% | 92.2% | 106% | 101% | 102% | 101% | 119%
17 | CCN(CC)CCCCCCNc1cc(OC)c(Cl)c2cccnc12 | 92.4% | 85.6 | 67.7% | 51.8% | 85.3% | 82.5% | 84.6% | 45.3% | 84.7%
18 | Cc1ccc(Cl)c(NS(=O)(=O)c2ccc(-c3cnc(C4CC4)o3)cc2)c1 | 56.9% | 31.4 | 60.7% | 44.3% | 68.5% | 36% | 36.6% | -5.72% (active) | 14.1%
19 | COc1cc(Cn2ncc3ccc(NC(=O)c4cc5ccccc5oc4=N)cc32)cc(OC)c1OC | 88% | 71.5 | 87.2% | 51.3% | 91.4% | 57.1% | 82.4% | 98.3% | 52.2%
20 | NC(=S)Nc1cccc(O)c1 | 99.1% | 93 | 95.9% | 80% | 91.8% | 90.3% | 90% | 115% | 103%
21 | COC(=O)[C@]12CC[C@@H](C)[C@H](C)[C@@H]1C1=CC[C@@H]3[C@@]4(C)C(C=O)=C[C@@](C)(COC(=O)/C=C/c5ccccc5)[C@@H]4[C@H](O)C[C@@]3(C)[C@]1(C)CC2 | -23.5% (active) | 26.9 | 3.47% (active) | 3.64% (active) | 26% | -14.7% (active) | 15% | 19.6% | 16.4%
22 | O=C(c1ccc(Nc2nccc(NCCCCNc3ccnc4cc(Cl)ccc34)n2)cc1)N1CCCCC1 | 68.7% | 67.5 | 67.4% | 73.9% | 91.5% | 37.8% | 86.1% | 68% | -11.8% (active)
23 | CC(=O)OC[C@H]1OC(Sc2sc(C(=O)c3ccc(Br)cc3)c(N)c2-c2nc3ccccc3s2)[C@H](OC(C)=O)[C@@H](OC(C)=O)[C@@H]1OC(C)=O (stereo partly drawn) | 107% | 72.7 | 33% | 64.6% | 111% | 54.9% | 63.8% | 87.8% | 44.1%
24 | Cc1cc(NCCCCNc2ccnc3cc(Cl)ccc23)nc(Nc2ccc(C(=O)N3CCCCC3)cc2)n1 | -63.1% (active) | 41.1 | 29.6% | 33.5% | -49.2% (active) | -4.47% (active) | 79.5% | 53.4% | -20% (active)
25 | Oc1ccc(CN2CCC(N3CCOCC3)CC2)c2cccnc12 | -6.57% (active) | 59.4 | 11.8% | 14.5% | 30.6% | 12.8% | 43.2% | 71.1% | 22.4%
26 | CCn1c(C)nc2cc(C(N)=O)ccc21 | 96% | 142 | 98.1% | 91.5% | 98% | 96.7% | 143% | 107% | 95.4%
27 | Cc1nc2c(c(N3CCCc4ccccc43)n1)CCC2 | 43.9% | 86.4 | 31.5% | 29.6% | 57.8% | 18.8% | 20.7% | -1.39% (active) | 1.69% (active)
28 | CC(CCc1ccc(Cl)c(Cl)c1)NCc1ccc(C(C)(C)C)cc1 (stereo not drawn) | 105% | 102 | 91.9% | 78.6% | 78.4% | 92.7% | 85.9% | 90.8% | 77.2%
29 | CC(=O)C(C)Cc1cc2c(cc1C)C(C)(C)CCC2(C)C (stereo not drawn) | 94.8% | 94.4 | 103% | 101% | 100% | 104% | 97.6% | 108% | 121%
